# D3 ag – D3 dopamine receptor (human) agonism | 410,000 compounds, 0.58% hits | P35462 | AID 652048 | D3R DiscoveRx beta-arrestin cells, luminescence, 90 min | max activation, %; in the data active = max activation above about 30%; note: 0% is about no effect
# Target sequence (P35462 whole entry, looked up): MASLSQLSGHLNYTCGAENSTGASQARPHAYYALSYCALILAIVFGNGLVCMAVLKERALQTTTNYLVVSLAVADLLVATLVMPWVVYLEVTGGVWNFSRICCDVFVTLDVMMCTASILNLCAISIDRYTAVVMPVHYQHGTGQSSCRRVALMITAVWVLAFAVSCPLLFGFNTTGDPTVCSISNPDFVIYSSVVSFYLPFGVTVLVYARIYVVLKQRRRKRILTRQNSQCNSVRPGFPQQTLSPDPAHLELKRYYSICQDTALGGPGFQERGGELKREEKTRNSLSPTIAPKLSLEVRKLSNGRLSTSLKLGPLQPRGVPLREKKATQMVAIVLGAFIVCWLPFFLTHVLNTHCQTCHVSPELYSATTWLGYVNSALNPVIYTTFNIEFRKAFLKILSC
#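 Agonist-mode cell screen: cells plated at 1500/well and incubated overnight at 37 °C, then exposed to library compounds for 90 min at 37 °C. Detection reagent was added for 30–60 min at room temperature, and luminescence was read.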
# D1 antag – human D1 dopamine receptor antagonism; P21728; HEK293 TREx D1 cells, calcium flux, dopamine EC80; stronger effect = lower value; activity change, negative = inhibition, % at 10 µM; 360,000 compounds, 3.2% hits; AID 504652; in the data active = activity change below about -30%; note: % is set by controls: 0 for no effect and ±100 for the full control effect
#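 Cells carrying a force-coupled, tetracycline-inducible human D1 receptor report calcium flux. Each well gets a 10 s baseline, compound with 180 s monitoring, then an EC80 dopamine stimulus with a second 180 s kinetic read.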
# D1 potentiator – potentiators of human D1 dopamine receptor; P21728; 360,000 compounds, 0.036% hits; potentiation, % at 10 µM; HEK293 TREx D1 cells, calcium flux, dopamine EC20 potentiation; in the data active = potentiation above about 30%; note: 0% is about no effect
# D1 agonist – human D1 receptor agonism | HEK293 T-REx D1 cells, calcium flux, agonist mode | activation, % at 2 µM | 360,000 compounds, 1% hits | P21728; in the data active = activation above about 30%; note: 0% is about no effect
#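 Inducible HEK293 T-REx D1 cells, force-coupled to calcium signalling, were plated at 4000 cells/well with tetracycline and held overnight at 30 C. After no-wash calcium dye loading, compound-evoked calcium rise over 180 s flagged agonists.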
# D3 antag – antagonists of human D3 dopamine receptor; P35462; D3R cells, DiscoveRx beta-arrestin luminescence, antagonist mode; stronger effect = lower value; max response, negative = inhibition, %; 360,000 compounds, 2.5% hits; in the data active = max response below about -50%; inconclusive = no clear call, values can overlap the other calls; note: % is set by controls: 0 for no effect and ±100 for the full control effect
#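 Cells expressing the human receptor were seeded at 1500 cells/well, incubated overnight at 37 degrees C in 5% CO2, then exposed to library compounds with dopamine controls for 90 minutes at 37 degrees C before luminescent detection.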
# Active calls of the source: *; ? = inconclusive; · = no result shown. Hits are enriched below; roughly 6% of the tested compounds scored in any of these assays.
SMILES,D3 ag,D1 antag,D1 potentiator,D1 agonist,D3 antag
Cc1cc(Cl)c(OCCCCN2CCOCC2)c(Br)c1,-4.5,-24.8,-5.0,5.0,4.2
CC(NCCC1(Cc2ccccc2Cl)CCOC(C)(C)C1)c1cccs1 (stereo not drawn),-8.2,10.4,7.9,46.7*,7.3
O=C(NCCCn1ccnc1)c1cccc(S(=O)(=O)Nc2ccc(F)cc2)c1,-4.9,5.2,1.8,3.4,23.5
Cc1cccc(Nc2ncnc3c2cnn3C)c1C,5.8,-9.9,-0.3,-4.3,·
N=c1c2c(-c3ccccc3)c(-c3ccccc3)n(Cc3ccco3)c2ncn1CCCO,-14.7,0.0,1.5,45.3*,0.0
Cc1ccc(NC(=O)c2cc(S(=O)(=O)N3CCC4(CC3)OCCO4)ccc2F)cc1Cl,1.7,-23.5,-0.3,-1.5,·
CCOc1ccc(S(=O)(=O)Nc2ccc3c(c2)N(C(C)=O)CCC3)cc1,7.3,-32.1*,-1.1,7.4,·
COC(=O)[C@@]1(Sc2ccccc2)CC(=O)N[C@@H]1c1ccccc1,1.6,·,·,·,16.1
CCOC(=O)c1c(CSCc2ccccc2)oc2ccc(O)c(CN(C)C)c12,1.3,1.3,-2.7,36.3*,-14.6
COc1cc2c(=O)n(Cc3ccccc3Cl)c(=O)n(CC(=O)Nc3ccc(C)c(C)c3)c2cc1OC,-6.2,-0.6,-1.0,1.9,·
CN(Cc1ccc(C(F)(F)F)cc1)C(=O)c1ccc(Oc2ccccc2)cc1,4.5,-16.2,-4.2,11.1,2.1
COc1ccc2c(c1)c(=O)c(S(=O)(=O)c1ccc(C)cc1)cn2Cc1ccccc1C,-5.1,15.6,6.2,5.2,·
COc1ccc(N(C)S(=O)(=O)c2cccc(C(=O)Nc3cccc(C(=O)NC4CC4)c3)c2)cc1,-1.5,-52.5*,-13.7,5.7,37.8
CCOC(=O)c1cccc(NC(=O)CCn2nc(C)c(S(=O)(=O)N3CCCCC3)c2C)c1,-5.3,-4.3,-7.4,4.1,0.0
CC1COCC(C)N1C(=O)c1cccnc1 (stereo not drawn),0.5,·,·,·,-124.8*
O=C(CC1Nc2ccccc2NC1=O)c1ccccc1 (stereo not drawn),·,1.3,-3.1,67.9*,·
COc1ccc(-c2nn(-c3ccccc3)cc2/C=N/NC(=O)c2cccc(S(=O)(=O)Nc3ccccc3Cl)c2)cc1,-3.8,-36.4*,-13.7,1.7,-15.1
COc1ccc(C(=O)NNC(=O)C(=O)NCc2ccccc2)cc1,-10.1,-48.2*,-3.2,0.8,-27.5
Cc1ccccc1Cn1cc(CCC(=O)NC(C)c2ccccc2)c2ccccc21 (stereo not drawn),-11.3,-6.6,-5.0,1.0,·
COc1ccc2oc(=N)c(C(=O)Nc3ccc(Cl)cc3)cc2c1,-13.7,-4.2,-3.1,2.0,-1.8
COCCCNCCCCOc1ccc(OCc2ccccc2)cc1,-2.1,-18.4,-4.5,35.1*,-10.9
COc1ccc(-n2nc3cc(C)c(NC(=O)c4ccc(-c5ccc(Cl)cc5)o4)cc3n2)cc1,-3.6,-4.7,-1.9,1.5,·
C=CCNCCCCOc1ccc(OCc2ccccc2)cc1,-5.7,-6.3,-5.5,45.2*,-10.3
Clc1ccc(-c2cc3nc(NCc4cccc(Cl)c4)ccn3n2)cc1,2.9,·,·,·,-16.3
Cc1ccc(NC(=O)C2CCN(C(=O)c3ccccc3C)CC2)cc1,-0.6,-44.1*,-0.5,-0.2,3.8
SMILES,D3 ag,D1 antag,D1 potentiator,D1 agonist,D3 antag
O=C(NCCCN1CCOCC1)c1ccc(-n2nc(C(F)(F)F)cc2-c2cccs2)cc1,0.1,-24.8,-9.5,61.7*,?
Cc1nn2c(N3CCN(c4ccccn4)CC3)cc(C(C)C)nc2c1-c1ccccc1,0.0,-15.0,0.0,2.2,-55.9*
O=c1c2ccccc2[nH]c(=S)n1CCCN1CCN(c2ccccc2)CC1,-11.3,-58.2*,-9.7,1.1,-70.8*
CCOC(=O)Cn1c(=O)n(C2CCCCC2)c2nc(-c3cccc(C)c3)nc(C(N)=O)c21,4.8,-85.7*,-1.0,1.8,·
O=C1C2CCCN2C(=O)N1CCCCN1CCN(c2ccc(F)cc2)CC1 (stereo not drawn),-9.2,-33.5*,-9.9,4.9,-75.3*
Cc1cccc(C)c1NC1=NC2(CCCCC2)N=C(N)N1,-1.1,-3.4,0.6,1.6,22.1
COC(=O)[C@@]1(Cc2ccc(OC)cc2)[C@H]2c3cc(C(=O)N4CCCC4)n(Cc4ccccc4)c3C[C@H]2CN1C(=O)c1ccccc1,2.5,·,·,·,7.2
